Compound activity: PubChem, Sanford-Burnham Center for Chemical Genomics
PPC-1+TRAIL kill = compounds killing PPC-1 cancer cells with TRAIL present, primary screen, TRAIL potentiator project, ATPLite luminescence, uHTS. PPC-1 cells + TRAIL, ATPLite viability luminescence. cell killing (% activity), % at 4 µM or 5 µM. actives 0.41% (n = 220,000);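 active = cell killing above 50% in the first pass at 4 µM, then a duplicate retest at 5 µM averaging 50% or more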;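 note: plate controls were cells with TRAIL plus DMSO for no effect and medium-only wells lacking cells for full effect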
TRAIL sens C8 = viability loss with TRAIL in NB7+C8 cells, primary screen, TRAIL sensitizer project, cell-based, ATPlite luminescence | inhibition (viability loss, TRAIL sensitization), % at 10 µM | actives 1% (n = 360,000);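 active = compounds causing at least 50% loss of cell viability in the single-dose screen, relative to plate controls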
SENP7 inh = SENP7 protease inhibitors, primary screen, biochemical, luminescence, uHTS; inhibition, % at 5 µM; Sentrin-specific protease 7 (Homo sapiens), Q9BQF6; actives 1.5% (n = 330,000); recombinant SENP7, Z-RLRGG-aminoluciferin luminescence, 40 min;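 active = inhibition above about 50% at the single test dose, limit read from the data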;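 note: plate controls were DMSO with enzyme for no effect and no enzyme buffer wells for full effect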
SENP8 block-1 = SENP8 protease inhibitors, primary screen, biochemical, luminescence | Sentrin-specific protease 8 (Homo sapiens), Q96LD8 | purified SENP8, Z-RLRGG-aminoluciferin cleavage | inhibition, % at 10 µM | actives 1.2% (n = 330,000); in the data active = inhibition above about 50%
SENP8 block-2 = human SENP8 protease inhibitors, primary screen, biochemical, fluorescence, Nedd8 protein substrate, uHTS. actives 0.64% (n = 360,000). Sentrin-specific protease 8 (Homo sapiens), Q96LD8. recombinant SENP8. inhibition, % at 20 µM; in the data active = inhibition mostly above about 40%, no sharp cut-off; inactive = mostly below about 27%
SENP6 inh = SENP6 protease inhibitors, primary screen, biochemical, luminescence, uHTS | inhibition, % at 10 µM | Sentrin-specific protease 6 (Homo sapiens), Q9GZR1 | actives 1.8% (n = 330,000) | Recombinant SENP6 catalytic domain, aminoluciferin luminescence;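 active = inhibition above about 50% at the single tested dose, limit read from the data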;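 note: plate controls were DMSO wells with enzyme for no effect and DMSO wells lacking enzyme for full effect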
Target sequence (Q9GZR1 628-1112 limits assumed): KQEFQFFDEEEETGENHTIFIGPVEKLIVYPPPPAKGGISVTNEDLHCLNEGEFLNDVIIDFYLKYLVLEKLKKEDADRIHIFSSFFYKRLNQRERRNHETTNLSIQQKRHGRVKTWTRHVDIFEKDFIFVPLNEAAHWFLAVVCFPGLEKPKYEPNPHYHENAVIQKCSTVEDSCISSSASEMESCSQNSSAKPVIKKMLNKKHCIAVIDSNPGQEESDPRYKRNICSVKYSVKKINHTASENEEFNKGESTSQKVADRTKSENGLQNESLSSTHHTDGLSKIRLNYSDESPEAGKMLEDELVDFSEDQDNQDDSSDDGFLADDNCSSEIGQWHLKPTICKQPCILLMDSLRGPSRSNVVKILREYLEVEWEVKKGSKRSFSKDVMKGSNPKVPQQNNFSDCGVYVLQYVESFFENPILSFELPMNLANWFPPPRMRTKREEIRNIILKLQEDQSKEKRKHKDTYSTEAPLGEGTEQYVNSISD
SENP8 confirm = SENP8 protease inhibitors, retest, confirmation, biochemical, luminescence, single concentration; shares compounds with SENP7 inh; Recombinant SENP8, Z-RLRGG-aminoluciferin luminescence, 60 min; inhibition, % at 12.5 µM; actives 40% (n = 6,200); AID 488912, 2010;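 active = mean inhibition across replicates above about 50%, limit read from the data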
SENP6 conf = SENP6 protease inhibitors, confirmation, biochemical, luminescence, single concentration | AID 488915, 2010 | actives 58% (n = 6,200) | recombinant SENP6, Z-RLRGG-aminoluciferin luminescence | shares compounds with SENP7 inh | inhibition, % at 12.5 µM
SENP7 confirm = SENP7 protease inhibitors, retest, confirmation, biochemical, luminescence, single concentration; shares compounds with SENP7 inh; recombinant SENP7, Z-RLRGG-aminoluciferin luminescence, 40 min; inhibition, % at 12.5 µM; actives 69% (n = 6,200); AID 488917, 2010
Casp3 SENP sel = caspase-3 protease inhibitors, confirmation, selectivity assay for SENP inhibitor project, biochemical, single concentration. shares compounds with SENP7 inh. purified caspase-3, Z-DEVD-aminoluciferin luminescence, 60 min. inhibition, % at 12.5 µM. actives 60% (n = 6,200);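 active = mean inhibition above about 50%, limit read from the data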;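 note: plate controls were enzyme with DMSO for no effect and wells without caspase-3 for full effect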
Luc interf = luminescence interference (SENP counter-screen); AID 488919; actives 39% (n = 6,200); shares compounds with SENP7 inh; inhibition, % at 12.5 µM; Pre-incubated SENP8/Z-RLRGG-aminoluciferin, luciferase luminescence interference;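 active = mean inhibition above about 50% when retested at one dose, limit read from the data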;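 note: plate controls were DMSO wells with completed reaction for no effect and substrate without enzyme for full effect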
* hit, by the source's call; nt = no result given. In the library only some 3% were active in any assay of this set; here they are far more common.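 Rule for the calls, unless noted: active = mean inhibition above about 50% in the one-dose retest (limit read from the data); inactive = the rest.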

SMILES	PPC-1+TRAIL kill	TRAIL sens C8	SENP7 inh	SENP8 block-1	SENP8 block-2	SENP6 inh	SENP8 confirm	SENP6 conf	SENP7 confirm	Casp3 SENP sel	Luc interf
O=C(Nc1ncccc1O)c1cc2ccccc2o1	nt	27	68*	31	-31	67*	63*	63*	85*	87*	68*
COc1ccc(CCN2C(=O)NC(NS(=O)(=O)c3ccccc3)(C(F)(F)F)C2=O)cc1OC (stereo not drawn)	nt	-7	1	-1	2	-20	nt	nt	nt	nt	nt
c1ccc(-c2nnc(-c3ccccn3)s2)nc1	48	38	89*	83*	-20	90*	91*	93*	102*	96*	88*
O=C1OC(c2ccccc2)C(O)=C1c1ccccc1 (stereo not drawn)	nt	-1	nt	nt	14	nt	nt	nt	nt	nt	nt
Cc1c(C(=O)Nc2ccc(N3CCOCC3)cc2)oc2ccccc12	32	40	67*	32	13	70*	12	59*	62*	54*	11
CCCc1nnc(NC(=O)CC(=O)Nc2ccccc2C(=O)O)s1	28	-10	38	43	0	61*	65*	61*	84*	87*	60*
O=c1cc(-c2ccc(O)cc2)oc2ccc(O)cc12	33	6	30	19	-278	51*	12	20	61*	45	45
O=C(Nc1ccc(C(=O)N2CCCCC2)cc1)C1=CSCCO1	nt	14	81*	68*	4	79*	78*	74*	91*	91*	77*
COc1ccc(C(=O)c2c(C(F)(F)F)oc3c2C(=O)c2ccccc2C3=O)cc1OC	40	95*	45	60*	63*	58*	10	79*	32	78*	1
N/C(=N\OC(=O)c1cccc(F)c1)c1ccccn1	nt	56*	91*	81*	8	90*	91*	93*	101*	97*	90*
O=C(Nc1cccnc1)c1cc(-c2ccc(F)cc2)on1	0	-1	76*	56*	16	64*	10	22	39	32	2
COc1ccc(C(=O)Nc2ccccc2C(=O)Nc2ccccc2)cc1	nt	32	nt	nt	7	nt	nt	nt	nt	nt	nt
O=C(/C=C/c1ccccc1)Nc1cccc(C(=O)N2CCCCC2)c1	nt	29	nt	nt	5	nt	nt	nt	nt	nt	nt
CN(C)c1ccc(/C=N/NC(=O)c2nonc2N)cc1[N+](=O)[O-]	6	-1	55*	21	29	45	27	27	76*	75*	59*
O=C(Oc1ccc2c(c1)OCO2)c1ccc(F)cc1Cl	14	5	88*	75*	8	91*	73*	84*	97*	77*	75*
CCOc1ccc(C(=O)Nc2cccc(NC(=O)c3cccs3)c2)cc1[N+](=O)[O-]	-9	2	nt	nt	11	nt	nt	nt	nt	nt	nt
O=C(C1CC(c2ccc(F)cc2)=NO1)N1CCc2ccccc2C1 (stereo not drawn)	15	4	2	-6	21	1	nt	nt	nt	nt	nt
C=CCNC(=O)c1c(Br)cnn1-c1ccc(C)cc1	0	39	2	12	14	-4	nt	nt	nt	nt	nt
Cc1cccc(-n2c(C)cc(C=C3C(=O)c4ccccc4C3=O)c2C)c1	12	-3	39	32	-64	44	nt	nt	nt	nt	nt
CCCc1ccc(C(=O)NNc2ccccc2F)cc1	9	-3	-3	-2	20	15	nt	nt	nt	nt	nt
Nc1ccc(C(=O)OCC(=O)N2c3ccccc3Sc3ccccc32)cc1[N+](=O)[O-]	13	38	nt	nt	3	nt	nt	nt	nt	nt	nt
CC1CCN(C2=C(NS(=O)(=O)c3ccc(Cl)cc3)C(=O)c3ccccc3C2=O)CC1	7	0	14	5	33	63*	4	6	6	10	0
CC(C)C[C@H]1COc2cccc(N(C)CCO)c2S(=O)(=O)N1	nt	-12	nt	nt	5	nt	nt	nt	nt	nt	nt
Cc1cc(C(=O)COc2cccc([N+](=O)[O-])c2)c(C)n1C1CC1	nt	-7	21	34	17	58*	67*	63*	89*	66*	36
CCN1C(=O)/C(=C/N2CCc3ccccc32)SC1=S	23	-5	56*	3	18	17	11	14	14	17	4
SMILES	PPC-1+TRAIL kill	TRAIL sens C8	SENP7 inh	SENP8 block-1	SENP8 block-2	SENP6 inh	SENP8 confirm	SENP6 conf	SENP7 confirm	Casp3 SENP sel	Luc interf
O=C(NCCc1ccc(F)cc1)C(=O)NCC1CCCN1S(=O)(=O)c1cccs1 (stereo not drawn)	nt	12	-10	-19	-4	-12	nt	nt	nt	nt	nt
S=C(NCc1ccc2c(c1)OCO2)Nc1ccc2nsnc2c1	6	14	12	1	-73	39	nt	nt	nt	nt	nt
CC1(C(=O)NS(=O)(=O)Cc2ccccc2C(F)(F)F)CCN1C(=O)Cc1ccsc1 (stereo not drawn)	nt	-27	nt	nt	18	nt	nt	nt	nt	nt	nt
COC(=O)c1ccc(COc2ccc(/C=N/Nc3cccc(C(=O)O)c3)cc2)cc1	6	6	2	7	-3	35	nt	nt	nt	nt	nt
Cc1c(C(=O)Nc2nnc(C(F)(F)F)s2)oc2ccccc12	-17	17	62*	39	-237	47	53*	54*	60*	59*	22
Cc1oc(-c2ccccc2)cc1C(=O)Nc1cccc(C(=O)O)c1	24	-13	-3	-14	-7	-18	nt	nt	nt	nt	nt
NC(=O)c1ccccc1NC(=O)/C=C/C(=O)O	-3	3	2	6	-254	-4	nt	nt	nt	nt	nt
COc1ccc(C(=O)Nc2ccc([N+](=O)[O-])cn2)cc1OC	16	-1	2	-10	13	-2	nt	nt	nt	nt	nt
CCN1C(=O)CS/C1=N\S(=O)(=O)c1ccc(Cl)cc1	21	-2	-9	0	11	-18	nt	nt	nt	nt	nt
